# Results: PubChem BioAssay (EPA / NIEHS)
# Calls of active or inactive are those of the source. How the source made its calls: active means hit-call score of the fitted dose curve at least 0.9, where 1 is the maximum; inactive means score below 0.9.
# Read-out: Fatty acid synthase (Homo sapiens) (UniProt P49327)
# Assay: LTEA_HepaRG_FASN: Life Technologies and Expression Analysis (LTEA) Assay for Fatty Acid Synthase (FASN) using HepaRG (AID 2283448)
# Settings: mRNA level, 48 h; actives raise or lower the signal
# Description: LTEA_HepaRG is a cell based, multiplexed-readout assay that uses HepaRG, a human liver cell line, with measurements taken at 48 hours after chemical dosing on a 96-well plate.LTEA_HepaRG_FASN is one of 102 assay component(s) measured in the LTEA HepaRG cell culture assay. It is a marker of Steatosis.Data from the assay component LTEA_HepaRG_FASN was analyzed into 1 endpoint. This assay endpoint, LTEA_HepaRG_FASN, was analyzed with bidirectional fitting relative to DMSO as the negative control and baseline of activity. Using a type of inducible reporter, measures of mRNA induction for gain or loss-of-signal activity can be used to understand regulation of transcription factor activity. To generalize the intended target to other relatable targets, this assay endpoint is annotated to the lyase intended target family, where the subfamily is fatty acid synthase.
# A total of 1060 chemcials from the ToxCast library were tested in eight-point concentration-response experiments. Cell culture and cytotoxicity assays were conducted at Thermo Fisher Scientific's Custom Services facility (Madison, WI). A single lot of human HepaRG cells (Thermo Fisher Scientific, Frederick, MD) was used for the cell culture experiments. 96-well format collagen type I coated plates of human HepaRG cells were prepared using established methods. Briefly, cryopreserved HepaRG cells were thawed, plated at a density of approximately 100,000 cells/well in HepaRG Thaw, Plate, and General Purpose media (HPRG770, Thermo Fisher Scientific), and incubated for 48 hours. 0.5% DMSO was selected as vehicle control to balance the requisite need of DMSO in HepaRG cultures to maintain differentiation (for example, baseline metabolism, proportions of hepatocytes vs. cholangiocytes), while enabling further hepatic receptor pathway activation (for example, PXR and CAR) in response to chemical exposure. 48 hours after plating, the culture medium was replaced with HepaRG Serum-Free Incudtion Media. Cells were exposed to each test chemical in duplicate and maintained in CO2 incubators for another 48 hours. Chemical plates were thawed to room temperature and 200x concentrations of treatment groups were prepared. 8-point conentration-reponse curves were made with the highest exposure at 100 uM, followed by half-log dilutions, all in 0.5% DMSO. Each test plate contained variouse controls, induction positive controls (1mM phenobarbital), cytotoxicity positive controls ([…] aflatoxin B1), vehicle controls (0.5% DMSO), and total lysis controls (0.5% DMSO). Cell morphology images were taken using an Essen IncuCyte FLR automated microscope, with six 96-well plates imaged in about 24 minutes. Images were captured and exported and JPEG files. Spent culture media was transfered to black-well plates for the LDH assay, and remaining media was sorted at -80 C for later use. Cells were treated with RLT buffer and frozen until shipped for gene expression analysis. Total RNA was isolated from the cell suspension in 75 uL of Buffer RLT (Qiagen, Germantown, MD 20874) by Quintiles/Expression Analysis (Durham, NC) using a custom isolation procedure. Total RNA from each plate well was transferred to a preamplification plate. Fluidigm's 96.96 Dynamic ArrayTM (Fluidigm, Amsterdam, the Netherlands) technology was used for gene expression analyses by quantitative reverse transcription polymerase chain reaction (qRT-PCR, performed by Quintiles/Expression Analysis, Durham, NC)89. Standard TaqManTM Assays (Applied Biosystems/ThermoFisher Scientific, Foster City, CA) were used to assess the expression of 93 genes selected based on their selectivity and sensitivity to important hepatic receptors known to be modulated by environmental chemicals; importance in human hepatocyte functionality; and hepatotoxicity. […]
# Chain of Fatty acid synthase (Homo sapiens) (P49327 whole entry, looked up): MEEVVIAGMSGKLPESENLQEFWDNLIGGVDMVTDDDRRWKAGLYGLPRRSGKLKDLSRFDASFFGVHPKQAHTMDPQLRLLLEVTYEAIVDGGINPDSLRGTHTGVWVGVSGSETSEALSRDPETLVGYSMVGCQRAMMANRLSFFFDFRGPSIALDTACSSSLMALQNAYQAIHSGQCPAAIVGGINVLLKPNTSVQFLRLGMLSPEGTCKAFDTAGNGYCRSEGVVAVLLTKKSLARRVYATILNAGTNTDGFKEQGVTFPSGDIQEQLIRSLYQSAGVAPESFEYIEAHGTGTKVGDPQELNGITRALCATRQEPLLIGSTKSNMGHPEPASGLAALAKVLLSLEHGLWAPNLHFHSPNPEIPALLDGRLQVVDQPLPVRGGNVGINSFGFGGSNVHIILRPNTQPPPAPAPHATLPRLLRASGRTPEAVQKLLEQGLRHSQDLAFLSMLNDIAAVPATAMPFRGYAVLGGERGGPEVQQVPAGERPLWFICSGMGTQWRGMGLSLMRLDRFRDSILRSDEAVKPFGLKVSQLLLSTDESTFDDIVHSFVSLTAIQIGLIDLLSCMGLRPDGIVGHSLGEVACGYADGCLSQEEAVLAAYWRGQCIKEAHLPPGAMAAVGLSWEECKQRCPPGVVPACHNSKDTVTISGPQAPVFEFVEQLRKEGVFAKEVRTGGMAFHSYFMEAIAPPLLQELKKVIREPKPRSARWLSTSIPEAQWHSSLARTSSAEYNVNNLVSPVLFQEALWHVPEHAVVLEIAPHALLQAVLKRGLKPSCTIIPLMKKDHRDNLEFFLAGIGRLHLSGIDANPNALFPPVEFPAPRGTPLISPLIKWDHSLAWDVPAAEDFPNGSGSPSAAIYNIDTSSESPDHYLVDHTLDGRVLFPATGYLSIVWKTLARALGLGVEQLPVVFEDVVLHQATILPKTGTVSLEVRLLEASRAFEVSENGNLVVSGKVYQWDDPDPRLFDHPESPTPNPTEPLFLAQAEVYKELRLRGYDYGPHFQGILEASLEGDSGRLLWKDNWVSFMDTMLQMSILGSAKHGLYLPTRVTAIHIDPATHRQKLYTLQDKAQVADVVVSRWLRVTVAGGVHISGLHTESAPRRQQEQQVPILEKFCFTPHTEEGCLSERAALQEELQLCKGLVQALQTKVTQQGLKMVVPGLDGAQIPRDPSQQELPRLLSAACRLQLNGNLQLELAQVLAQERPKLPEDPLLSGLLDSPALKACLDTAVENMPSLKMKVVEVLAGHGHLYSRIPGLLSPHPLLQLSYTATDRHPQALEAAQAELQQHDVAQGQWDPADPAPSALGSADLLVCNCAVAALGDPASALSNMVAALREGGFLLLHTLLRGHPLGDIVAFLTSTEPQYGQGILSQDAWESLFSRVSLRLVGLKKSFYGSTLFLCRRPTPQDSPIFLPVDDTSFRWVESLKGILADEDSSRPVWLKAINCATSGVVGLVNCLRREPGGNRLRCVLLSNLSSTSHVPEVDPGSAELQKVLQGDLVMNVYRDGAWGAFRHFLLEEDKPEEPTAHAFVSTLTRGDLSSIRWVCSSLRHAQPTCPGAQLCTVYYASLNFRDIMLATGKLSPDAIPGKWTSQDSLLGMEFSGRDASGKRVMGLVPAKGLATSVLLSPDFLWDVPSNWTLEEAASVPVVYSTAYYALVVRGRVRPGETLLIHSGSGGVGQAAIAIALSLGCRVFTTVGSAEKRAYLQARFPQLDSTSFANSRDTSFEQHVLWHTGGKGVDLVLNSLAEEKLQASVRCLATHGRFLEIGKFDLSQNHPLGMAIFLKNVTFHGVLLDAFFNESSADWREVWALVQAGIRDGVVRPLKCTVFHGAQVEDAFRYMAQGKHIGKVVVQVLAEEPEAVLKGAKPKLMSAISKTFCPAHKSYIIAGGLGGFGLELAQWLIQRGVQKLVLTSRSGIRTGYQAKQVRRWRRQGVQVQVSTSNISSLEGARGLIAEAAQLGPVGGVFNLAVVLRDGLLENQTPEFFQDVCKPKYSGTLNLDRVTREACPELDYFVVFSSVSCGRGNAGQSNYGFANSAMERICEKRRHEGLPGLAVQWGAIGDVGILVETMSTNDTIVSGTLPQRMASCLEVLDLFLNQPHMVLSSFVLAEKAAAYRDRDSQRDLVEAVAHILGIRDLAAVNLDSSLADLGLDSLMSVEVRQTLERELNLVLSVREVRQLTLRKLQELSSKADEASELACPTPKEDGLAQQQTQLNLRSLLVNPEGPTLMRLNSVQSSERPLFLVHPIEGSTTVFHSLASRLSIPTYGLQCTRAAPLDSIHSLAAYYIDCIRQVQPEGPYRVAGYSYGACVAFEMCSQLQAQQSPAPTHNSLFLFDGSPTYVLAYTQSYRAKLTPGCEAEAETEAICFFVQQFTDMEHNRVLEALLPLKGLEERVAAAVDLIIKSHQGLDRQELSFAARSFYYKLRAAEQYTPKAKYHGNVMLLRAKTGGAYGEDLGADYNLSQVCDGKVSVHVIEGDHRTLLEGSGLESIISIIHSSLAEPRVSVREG
SMILES,AC50,outcome
CCCCC(CC)CN1C(=O)C2C3C=CC(C3)C2C1=O (stereo not given),34.6 µM (active),–
COC(=O)c1ccc(I)cc1S(=O)(=O)NC(=O)Nc1nc(C)nc(OC)n1,–,inactive
CCCOC(=O)c1ccc(C(=O)OCCC)nc1,–,inactive
O=C(O)C1(C(=O)Nc2ccc(Cl)cc2Cl)CC1,69.8 µM (active),–
CCCCOC(=O)C(C)Oc1ccc(Oc2ccc(C(F)(F)F)cn2)cc1 (stereo not given),–,inactive
CC(C)(c1ccc(O)cc1)c1ccc(O)cc1,–,inactive
CCCN(CCC)C(=O)SCC,–,inactive
CCOC(=O)c1ccc(O)cc1,–,inactive
O=C(c1ccc(O)cc1O)c1ccc(O)cc1O,–,inactive
CCCN(CCC)c1c([N+](=O)[O-])cc(C(F)(F)F)c(N)c1[N+](=O)[O-],50 µM (active),–
COC(=O)CSc1cc(N=c2sc(=O)n3n2CCCC3)c(F)cc1Cl,–,inactive
CCOC(=O)C(C)Oc1ccc(Oc2cnc3cc(Cl)ccc3n2)cc1 (stereo not given),43 µM (active),–
CCOC(=O)COc1cc(-n2ncc(C(F)(F)F)c(C)c2=O)c(F)cc1Cl,–,inactive
CCCCC(CC)COC(=O)c1ccccc1C(=O)O (stereo not given),–,inactive
COc1c(Cl)ccc(Cl)c1C(=O)O,–,inactive
CCN(CC)C(=O)c1cccc(C)c1,–,inactive
COC(=O)c1ccccc1C(=O)O,–,inactive
Oc1ccc(C(c2ccc(O)cc2)C(Cl)(Cl)Cl)cc1,88.8 µM (active),–
CSC(=O)c1cccc2nnsc12,–,inactive
CC(C)CCCCCCc1ccc(O)cc1,–,inactive

SMILES,AC50,outcome
N[C@@H](Cc1cc(I)c(Oc2ccc(O)c(I)c2)c(I)c1)C(=O)O,–,inactive
c1ccc(Nc2ccccc2)cc1,–,inactive
CCCCOC(=O)[C@@H](C)Oc1ccc(Oc2ccc(C(F)(F)F)cn2)cc1,–,inactive
C#CCOC(=O)[C@@H](C)Oc1ccc(Oc2ncc(Cl)cc2F)cc1,13.3 µM (active),–
CCOC(=O)NCCOc1ccc(Oc2ccccc2)cc1,50 µM (active),–
CCCOC(=O)NCCCN(C)C,–,inactive
CCOC(=O)C(C)Oc1ccc(Oc2nc3ccc(Cl)cc3o2)cc1 (stereo not given),–,inactive
CC(=O)S[C@@H]1CC2=CC(=O)CC[C@]2(C)[C@H]2CC[C@@]3(C)[C@@H](CC[C@@]34CCC(=O)O4)[C@H]12,37.3 µM (active),–
CCN(Cc1c(F)cccc1Cl)c1c([N+](=O)[O-])cc(C(F)(F)F)cc1[N+](=O)[O-],50 µM (active),–
COCCO,–,inactive
O=C(c1ccccc1)C1CCCCC1,–,inactive
OB(O)O,–,inactive
S=C([S-])NCCNC(=S)[S-].[Mn+2],2.55 µM (active),–
CC(C)(C)[C@@H](O)[C@@H](Cc1ccc(Cl)cc1)n1cncn1,50 µM (active),–
Cc1nn(C)c(Oc2ccccc2)c1C=NOCc1ccc(C(=O)OC(C)(C)C)cc1,–,inactive
O=C(Nc1ccc([N+](=O)[O-])cc1Cl)c1cc(Cl)ccc1O,2.94 µM (active),–
C[C@]12CC[C@@H]3c4ccc(O)cc4C[C@@H](CCCCCCCCCS(=O)CCCC(F)(F)C(F)(F)F)[C@H]3[C@@H]1CC[C@@H]2O (stereo not given in full),–,inactive
CCNc1nc(N)nc(Cl)n1,–,inactive
CC(=O)[C@H]1CC[C@H]2[C@@H]3CCC4=CC(=O)CC[C@]4(C)[C@H]3CC[C@]12C,82.1 µM (active),–
CCC(C)OC(=O)N1CCCCC1CCO (stereo not given),–,inactive
